# Data published in PubChem BioAssay (NCATS).
# “And” between values parts separate entries of the source, which are not always exact repeats. Equal values may be shown once. Unmarked numbers belong to inactive results. Inconclusive results are not listed. A call without a number means that no potency is given here. The source made the active and inactive calls. Unless noted, calls come from the whole dose curve; as a rule, active = well fitted curve in the direction sought with a large enough effect; inconclusive = small, poorly fitted or top-dose-only effect, or another doubt; inactive = no such curve, though single readings can be large; an effect the other way counts as inactive or inconclusive.
# Legend:
# [1] = Cell Viability - SK-N-SH (AID 435; calls by dose curve;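 note: potency is the fitted concentration of half-maximal effect; compound exposure lasted 40 h at 37 °C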); conditions: SK-N-SH neuroblastoma cell viability qHTS
# Summary of the method: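 CellTiter-Glo ATP luminescence, 20 min RT read; cells pre-plated 5 hr, compound 40 hr at 37 °C, 1500 cells/well, complete medium. Normalized DMSO = 0, 100 uM tamoxifen = 100% inhibition; Hill-fit AC50.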
# [2] = Cell Viability - HUV-EC-C (AID 542); conditions: HUV-EC-C endothelial cell viability, qHTS; series mostly up to 92.2 µM; note: nearly all actives have a fitted effect of over 35% in size
# Summary of the method: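 HUV-EC-C normal human vascular endothelial cells, 1000 cells/well, pre-incubated 5 hr at 37 °C, then exposed to compounds for 40 hr at 37 °C in complete medium. Viability measured as intracellular ATP by CellTiter-Glo luminescence; AC50 from Hill fits.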
# [3] = Cell Viability - Renal Proximal Tubule (AID 545); conditions: renal proximal tubule cells viability; series mostly up to 91.7 µM; note: nearly all actives have a fitted effect of over 40% in size
# Summary of the method: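 Rat kidney proximal tubule cells, freshly isolated; 1000 cells/well, 5 hr settle, compound 40 hr 37 °C. CellTiter-Glo 20 min RT, luminescence read. AC50 by standard Hill fit.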
# [4] = Cell Viability - LYMP2-005 (AID 967); conditions: LYMP2-005 lymphoblastoid cell viability; series mostly up to 92.2 µM
# Summary of the method: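 Steps: seed 2500 LYMP2-005 cells/well, incubate 5 h at 37 C, add compound, incubate 24 h at 37 C, add CellTiter-Glo, wait 30 min at RT, read luminescence. Concentration-response data fitted to Hill equation for AC50.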
# [5] = Cell Viability - LYMP2-011 (AID 969); conditions: LYMP2-011 lymphoblastoid cells viability; series mostly up to 92.2 µM; note: nearly all actives have a fitted effect of over 60% in size
# Summary of the method: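 Human lymphoblastoid cells (2500/well) were plated in complete medium, preincubated 5 hr at 37 C, then exposed to compounds for 24 hr at 37 C. Intracellular ATP was read by CellTiter-Glo luminescence, and AC50 came from Hill-equation concentration-response fits.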
# [6] = Cell Viability - LYMP2-013 (AID 970); conditions: LYMP2-013 lymphoblastoid cells viability; series mostly up to 92.2 µM; note: nearly all actives have a fitted effect of over 55% in size
# Summary of the method: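 Human lymphoblastoid cells, 2500/well, were preincubated 5 hr at 37 C, then treated with compounds for 24 hr at 37 C in complete medium. Intracellular ATP was read by CellTiter-Glo luminescence; AC50 from Hill-equation fits of concentration-response data.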
# [7] = Cell Viability - LYMP2-015 (AID 971); conditions: LYMP2-015 lymphoblastoid cell viability; series mostly up to 92.2 µM; note: nearly all actives have a fitted effect of over 55% in size
# Summary of the method: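 Human lymphoblastoid cells (2500/well) in complete medium were preincubated 5 hr at 37 C, then compound-treated 24 hr at 37 C. Intracellular ATP was read by CellTiter-Glo luminescence after 30 min at room temperature; AC50 came from Hill-equation concentration-response fits.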
# [8] = Cell Viability - LYMP2-021 (AID 974); conditions: LYMP2-021 lymphoblastoid cells viability; series mostly up to 92.2 µM;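 note: compound exposure lasts 24 hours at 37 °C; nearly all actives have a fitted effect of over 55% in size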
# Summary of the method: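 Human lymphoblastoid cells (2500/well) were preincubated 5 hr at 37 C, then exposed to compounds for 24 hr at 37 C in complete medium. Intracellular ATP was read by CellTiter-Glo luminescence; AC50 came from Hill-equation fits of concentration-response data.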
# [9] = Cell Viability - LYMP2-002 (AID 977); conditions: LYMP2-002 lymphoblastoid cell viability, qHTS; series mostly up to 92.2 µM
# Summary of the method: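 Luminescent ATP readout (CellTiter-Glo, 30 min room temperature) after 24 h compound exposure at 37 C of a human lymphoblastoid line, 2500 cells/well. AC50 values derived by standard Hill fitting of qHTS concentration-response data.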
# [10] = Cell Viability - LYMP1-002 - Assay at 24 hr (AID 993); conditions: LYMP1-002 lymphoblastoid cells viability; series mostly up to 92.2 µM
# Summary of the method: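 Human lymphoblastoid LYMP1-002 cells, 2500/well in complete medium, were treated with compounds for 24 h at 37 C; intracellular ATP was read by CellTiter-Glo luminescence. AC50 values came from Hill-equation fits of qHTS concentration-response data.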
# [11] = molecular target: Peroxisome proliferator-activated receptor delta (Homo sapiens) (UniProt Q03181); test: qHTS assay for small molecule agonists of peroxisome proliferator-activated receptor delta signaling (AID 588534; calls by dose curve); conditions: HEK293T PPARdelta-UAS-bla, beta-lactamase ratio, 18 h; series mostly up to 76.7 µM
# Sequence of Peroxisome proliferator-activated receptor delta (Homo sapiens) (Q03181 whole entry, looked up): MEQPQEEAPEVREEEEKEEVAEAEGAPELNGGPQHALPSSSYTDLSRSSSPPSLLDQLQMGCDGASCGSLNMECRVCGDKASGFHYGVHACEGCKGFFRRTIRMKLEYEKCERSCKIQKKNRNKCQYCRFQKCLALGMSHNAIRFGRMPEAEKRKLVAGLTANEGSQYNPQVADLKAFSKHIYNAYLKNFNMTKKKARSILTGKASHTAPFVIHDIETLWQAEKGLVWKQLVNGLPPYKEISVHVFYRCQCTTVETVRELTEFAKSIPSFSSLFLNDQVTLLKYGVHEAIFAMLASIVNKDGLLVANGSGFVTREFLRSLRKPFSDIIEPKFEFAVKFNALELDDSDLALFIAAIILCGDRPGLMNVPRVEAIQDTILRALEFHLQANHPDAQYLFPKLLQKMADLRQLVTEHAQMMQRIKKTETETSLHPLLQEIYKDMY
# Summary of the method: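 Cell-based beta-lactamase reporter assay run in agonist mode: cells seeded and incubated 5 hrs at 37 C, compounds added and incubated 18 hrs at 37 C. CCF4 dye fluorescence read after 2 hrs at RT; EC50 and efficacy from Hill fits.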
# [12] = molecular target: Retinoic acid receptor RXR-alpha (Homo sapiens) (UniProt P19793); test: qHTS assay for small molecule antagonists of retinoid X receptor alpha signaling (AID 588546; active = well fitted inhibition curve with a large enough effect in the signal ratio, with a control signal flat, not every such curve was filed as active; the % refers to the signal ratio;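 note: cells stimulated with 9-cis-retinoic acid as agonist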); conditions: HEK293T RXRa-UAS-bla, beta-lactamase ratio, antagonist mode
# Sequence of Retinoic acid receptor RXR-alpha (Homo sapiens) (P19793 whole entry, looked up): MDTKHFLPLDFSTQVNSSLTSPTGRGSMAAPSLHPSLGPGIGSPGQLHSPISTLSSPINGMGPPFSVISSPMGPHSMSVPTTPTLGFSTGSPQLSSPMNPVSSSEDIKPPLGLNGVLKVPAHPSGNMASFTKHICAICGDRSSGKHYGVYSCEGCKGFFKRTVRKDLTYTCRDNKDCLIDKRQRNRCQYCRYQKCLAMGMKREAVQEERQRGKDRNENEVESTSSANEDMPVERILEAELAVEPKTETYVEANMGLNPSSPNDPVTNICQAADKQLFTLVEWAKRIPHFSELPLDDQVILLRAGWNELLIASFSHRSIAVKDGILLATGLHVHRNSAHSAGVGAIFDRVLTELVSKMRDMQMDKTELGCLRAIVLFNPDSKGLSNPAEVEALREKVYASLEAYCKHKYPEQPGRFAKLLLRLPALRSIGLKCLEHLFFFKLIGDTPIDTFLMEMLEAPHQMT
# Summary of the method: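 Beta-lactamase reporter inhibition, read as CCF4 fluorescence ratio (ex 405, em 460/530 nm) after 2 h at RT. HEK293T UAS-bla cells, 2500/well, were stimulated with 9-cis-RA at 500 or 100 nM final alongside test compound for 18 h at 37 C.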
# [13] = qHTS assay for small molecule activators of the nuclear factor-kappa B (NF-kB) signaling pathway (AID 651749; active = well fitted activation curve with a large enough effect in the signal ratio; the % refers to the signal ratio); conditions: NF-kB-bla ME-180 cells, beta-lactamase FRET ratio, 16 h; hits give high values
# Summary of the method: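 ME-180 cells stably carrying a beta-lactamase reporter under an NF-kB response element were exposed to compound or DMSO vehicle for 16 hr at 37C, 5% CO2. Pathway activation was read by FRET, since reporter expression disrupts FRET.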
# [14] = qHTS assay for small molecule antagonists of the retinoid-related orphan receptor gamma (ROR-gamma) signaling pathway - cell viability counter screen (AID 720652; active = well fitted curve in the direction sought with a large enough effect in the repeat runs; an effect the other way counts as inactive or inconclusive;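 note: CHO reporter cells with doxycycline-induced ROR-gamma expression; compound exposure lasted 16 hr before ATP read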); conditions: RORgamma reporter cell line viability counter screen; series mostly up to 92.2 µM
# Summary of the method: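 Counter screen in CHO cells carrying TET-inducible ROR-gamma and an ROR response element-luciferase reporter; cells plated 5 hr, compound pinned, doxycycline added, then 16 hr at 37 C. Viability read as intracellular ATP by CellTiter-Glo luminescence.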
# [15] = molecular target: Nuclear receptor subfamily 1 group I member 2 (Rattus norvegicus) (UniProt Q9R1A7); test: qHTS assay for small molecule activators of the rat pregnane X receptor (rPXR) signaling pathway (AID 651751; call rule not given here); conditions: rPXR reporter cells, luciferase (One-Glo), 24 h
# Sequence of Nuclear receptor subfamily 1 group I member 2 (Rattus norvegicus) (Q9R1A7 whole entry, looked up): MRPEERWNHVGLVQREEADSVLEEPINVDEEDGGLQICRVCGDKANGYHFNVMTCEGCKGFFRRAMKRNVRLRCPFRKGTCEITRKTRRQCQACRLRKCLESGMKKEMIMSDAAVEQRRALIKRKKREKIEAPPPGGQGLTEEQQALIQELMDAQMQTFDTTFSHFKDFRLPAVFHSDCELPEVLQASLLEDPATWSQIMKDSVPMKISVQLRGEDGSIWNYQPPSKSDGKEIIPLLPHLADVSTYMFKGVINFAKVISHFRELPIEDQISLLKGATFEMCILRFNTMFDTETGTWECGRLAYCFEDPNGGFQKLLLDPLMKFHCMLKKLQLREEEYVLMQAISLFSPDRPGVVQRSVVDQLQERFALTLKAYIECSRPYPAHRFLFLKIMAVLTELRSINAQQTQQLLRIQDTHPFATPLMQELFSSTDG
# [16] = qHTS assay for small molecule activators of the human pregnane X receptor (PXR) signaling pathway (AID 720659; call rule not given here); conditions: DPX-2 HepG2 CYP3A4-luciferase, 24 h; series mostly up to 92.3 µM
# [17] = Cell Viability - LYMP2-023 (AID 975); conditions: LYMP2-023 lymphoblastoid cell viability; series mostly up to 92.2 µM;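 note: cellular ATP measured by luciferase luminescence as viability proxy; nearly all actives have a fitted effect of over 55% in size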
# Summary of the method: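 Human lymphoblastoid cells (2500/well) were preincubated 5 hr at 37 C, then exposed to compounds for 24 hr at 37 C in complete medium. Cellular ATP was read by CellTiter-Glo luminescence, and AC50 came from Hill-equation fits.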
# [18] = Cell Viability - LYMP2-010 (AID 981); conditions: LYMP2-010 lymphoblastoid cell viability, qHTS; series mostly up to 92.2 µM; note: nearly all actives have a fitted effect of over 55% in size
# Summary of the method: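 Human lymphoblastoid LYMP2-010 cells (2500/well) were preincubated 5 hr at 37 C, then exposed to compounds for 24 hr at 37 C in complete medium. Intracellular ATP was measured by CellTiter-Glo luminescence after 30 min at room temperature; AC50 from Hill-fitted concentration-response.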
# [19] = Cell Viability - LYMP2-020 (AID 986); conditions: series mostly up to 92.2 µM; note: nearly all actives have a fitted effect of over 55% in size
# Summary of the method: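 Human lymphoblastoid cells, 2500/well, were pre-incubated 5 hr at 37 C, then exposed to compounds for 24 hr at 37 C in complete medium. Intracellular ATP was read by CellTiter-Glo luminescence, and AC50 was derived by Hill fitting of concentration-response data.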
# [20] = qHTS assay for small molecule agonists of the antioxidant response element (ARE) signaling pathway (AID 651741; active = well fitted activation curve with a large enough effect in the signal ratio; the % refers to the signal ratio; note: potency is the fitted concentration of half-maximal effect); conditions: HepG2 ARE-bla reporter, beta-lactamase FRET ratio, 16 h; series mostly up to 96 µM
# Summary of the method: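 ARE-bla HepG2 cells (beta-lactamase reporter under ARE control) were plated at 2,000 cells/well, preincubated 5 h at 37 C/5% CO2, then treated with DMSO-dissolved compounds for 16 h at 37 C; LiveBLAzer B/G FRET substrate added, fluorescence read after 2 h at room temperature.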
Structure (SMILES),Potency [1],Potency [2],outcome [3],Potency [4],Potency [5],Potency [6],Potency [7],Potency [8],Potency [9],Potency [10],outcome [11],max response [12],activation [13],Potency [14],max response [15],outcome [16],Potency [17],Potency [18],Potency [19],Potency [20]
N#CCc1ccccc1,> 92 µM,inactive,inactive,inactive,inactive,inactive,inactive,inactive,inactive,inactive,inactive,20.3%,0.487%,inactive,1.21%,inactive,,,,
C=CCBr,> 92 µM,inactive,inactive,,inactive,inactive,inactive,inactive,,inactive,,13.2%,,inactive,1.14%,inactive,inactive,inactive,inactive,inactive
O=Cc1ccc2c(c1)OCO2,> 92 µM,,,inactive,inactive,inactive,inactive,inactive,inactive,,inactive,,-0.011%,inactive,2.27%,inactive,inactive,inactive,inactive,inactive
O=Cc1ccc(Cl)cc1Cl,> 92 µM,inactive,inactive,,inactive,inactive,inactive,inactive,inactive,inactive,inactive,2.38%,1.15%,inactive,2.77%,inactive,inactive,inactive,inactive,
c1ccc(C2CO2)cc1 (stereo not given),> 92 µM,inactive,inactive,inactive,,inactive,,inactive,inactive,inactive,inactive,32.3%,,inactive,-1.42%,inactive,inactive,inactive,inactive,inactive
C=COC(C)=O,> 92 µM,,inactive,inactive,inactive,inactive,,inactive,,inactive,,-3.99%,-0.411%,inactive,2.31%,inactive,,inactive,,
ClCC(Br)CBr (stereo not given),> 92 µM,inactive,inactive,inactive,inactive,inactive,inactive,,inactive,,,13.4%,-0.578%,inactive,0.571%,inactive,inactive,inactive,inactive,
Cl/C=C/Cl,> 92 µM,inactive,inactive,inactive,inactive,inactive,,inactive,inactive,inactive,inactive,6.16%,-1.04%,inactive,-3.34%,inactive,inactive,inactive,,inactive
Nn1cnnc1,> 92 µM,inactive,inactive,inactive,,inactive,inactive,inactive,,inactive,inactive,24.4%,-1.28%,inactive,2.65%,inactive,inactive,inactive,inactive,
CC(=O)[O-].CC(=O)[O-].CC(=O)[O-].[Cr+3],> 92 µM,,inactive,,inactive,inactive,inactive,inactive,inactive,inactive,,18.8%,,inactive,,,inactive,inactive,inactive,inactive
CC(Cl)(Cl)Cl,> 92 µM,inactive,inactive,inactive,inactive,inactive,inactive,,,inactive,inactive,,-0.312% and 0.328%,inactive,-1.71% and -2.72%,inactive,inactive,inactive,inactive,inactive
O=C(O)c1cccc(Cl)c1,> 92 µM,inactive,,inactive,inactive,,inactive,inactive,inactive,,inactive,,-1.59%,inactive,0.516%,inactive,inactive,inactive,inactive,inactive
ClCCCCl,> 92 µM,inactive,inactive,inactive,inactive,inactive,inactive,inactive,inactive,inactive,inactive,9.28%,0.207%,inactive,-3.7%,inactive,inactive,,inactive,inactive
CCCCNC(=O)n1c(NC(=O)OC)nc2ccccc21,> 92 µM,,,inactive,inactive,inactive,inactive,inactive,inactive,inactive,,,-0.565% and 0.0154%,inactive,,inactive,inactive,inactive,inactive,inactive
N#CCBr,> 92 µM,inactive,inactive,inactive,inactive,inactive,inactive,inactive,inactive,inactive,,-1.67%,0.342%,,-1.93%,inactive,,inactive,inactive,16.8 µM (active)
